This passage reports growth reduction results from the supplement of paper PMC12024424.

The structures appear in SMILES notation. Counter-ions that a name gives are not always drawn.

The test system of test [1] is Staphylococcus aureus Sa2 (MRSA, cystic fibrosis isolate). The experiment in a line: growth reduction vs untreated control (OD550); higher = stronger antibacterial activity. The conditions noted are these: 0.1 mM; 24 h. How it is done: (§1)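 Single-dose screen of the MedChem Express Drug Repurposing Library (0.1 mM, 1% DMSO) against planktonic MRSA S. aureus Sa2 (CF isolate) in TSB in 96-well plates, 37 °C aerobic, 24 h. Assays were run in triplicate and repeated twice.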

Test [2] shares this test system. As to the kind of experiment: growth reduction vs untreated control (viable cell count); higher = stronger antibacterial activity; extreme values may be limits of the assay. The conditions noted are these: 0.1 mM; 24 h. As for the experimental part: as §1

Regarding `O=C1[C@H](CC[C@H](O)c2ccc(F)cc2)[C@@H](c2ccc(O)cc2)N1c1ccc(F)cc1` [Ezetimibe], the growth reduction amounted to 91.7% in test [1] and 91% in test [2].

For the compound `CCC[C@H](Oc1cc(C)c(-n2cc(C(F)(F)F)cn2)c(C)c1)c1ccc(C(=O)NCCC(=O)O)cc1`, the growth reduction in test [1] and in test [2] was 100% in each case.

Take `COCc1c(C(C)C)nc(C(C)C)c(/C=C/[C@@H](O)C[C@@H](O)CC(=O)O)c1-c1ccc(F)cc1` [Cerivastatin (sodium)]: the results for the growth reduction in test [1] and in test [2] were 93.6% and 99%, respectively.

For the compound `COCCN1CCC(N(Cc2ccc(-c3ccc(C(F)(F)F)cc3)cc2)C(=O)Cn2c(SCc3cccc(F)c3F)cc(=O)c3ccccc32)CC1` [Rilapladib], the growth reduction in test [1] and in test [2] was 100% throughout.

Take `CC(=O)[C@]1(O)Cc2c(O)c3c(c(O)c2[C@@H](O[C@H]2C[C@H](N)[C@H](O)[C@H](C)O2)C1)C(=O)c1ccccc1C3=O` [Idarubicin (hydrochloride)]: the results for the growth reduction in test [1] and in test [2] were 98.1% and 100%, respectively.

Turning to `C[C@@H]1CCc2ncc(F)cc2[C@H]2CCCN2c2ccn3ncc(c3n2)C(=O)N1` [Selitrectinib], the growth reduction in test [1] was 96.9%; in test [2], 97%.

`CCCCCOc1ccccc1/C(=C\SC)n1ccnc1` [Neticonazole]: the growth reduction in test [1] and in test [2] was 100% throughout.

As for `CC(C)(C)c1ccc(C(O)CCCN2CCC(C(O)(c3ccccc3)c3ccccc3)CC2)cc1` (stereo unspecified) [Terfenadine], the growth reduction in test [1] and in test [2] was 100% in each case.

As for `CCC(c1ccccc1)c1c(O)c2ccccc2oc1=O` (stereo unspecified) [Phenprocoumon], the values for the growth reduction in test [1] and in test [2] were 94.6% and 95%, respectively.

For the compound `COc1cc(C(=O)NS(=O)(=O)c2ccccc2C)ccc1Cc1cn(C)c2ccc(NC(=O)OC3CCCC3)cc12` [Zafirlukast], the growth reduction in test [1] and in test [2] was 100% each time.

With `N=C(N)c1ccc(OCCCCCOc2ccc(C(=N)N)cc2)cc1` [Pentamidine (isethionate)], the growth reduction in test [1] and in test [2] was 100% in each case.

As to `C=CC(=O)Nc1cccc(Oc2nc(Nc3ccc(N4CCN(C)CC4)c(F)c3)nc3[nH]ccc23)c1` [Avitinib (maleate)], the growth reduction was determined as 100% in test [1] and 99% in test [2].

Turning to `COc1cccc2c1C(=O)c1c(O)c3c(c(O)c1C2=O)C[C@@](O)(C(=O)CO)C[C@@H]3O[C@H]1C[C@H](N)[C@H](O)[C@H](C)O1` [Doxorubicin (hydrochloride)], the growth reduction in test [1] turned out to be 96.1%; in test [2] it was 100%.

On to `CCOc1cc(CC(=O)N[C@@H](CC(C)C)c2ccccc2N2CCCCC2)ccc1C(=O)O` [Repaglinide], for which the values for the growth reduction in test [1] and in test [2] were 96.9% and 100%, respectively.

For the compound `CC1=CC(=O)c2ccccc2C1=O` [Menadione], the results for the growth reduction in test [1] and in test [2] were 96.7% and 100%, respectively.

Take `C=C1CC[C@H](O)C/C1=C/C=C1\CCC[C@]2(C)[C@@H]([C@H](C)/C=C/[C@H](C)C(C)C)CC[C@@H]12` [Vitamin D2]: the growth reduction in test [1] and in test [2] was 100% throughout.

For the compound `CNC(=O)c1ccc(Nc2ncc(C(F)(F)F)c(NCc3nccnc3N(C)S(C)(=O)=O)n2)cc1` [Defactinib], the growth reduction stood at 96.2% in test [1] and 95% in test [2].

For `Nc1ccc2cc3ccc(N)cc3nc2c1` [Proflavine (hemisulfate)], the growth reduction in test [1] and in test [2] was 100% throughout.

Turning to `Cc1cnc(NC(=O)Nc2cc(Br)c(C)cc2OC[C@@H]2CNCCO2)cn1` [Rabusertib], the growth reduction in test [1] and in test [2] was 100% in each case.

On to `CCc1oc2ccccc2c1C(=O)c1cc(Br)c(O)c(Br)c1` [Benzbromarone], for which the growth reduction in test [1] and in test [2] was 100% in each case.

As for `Cc1cc(Nc2ncc(Cl)c(Nc3ccccc3S(=O)(=O)C(C)C)n2)c(OC(C)C)cc1C1CCNCC1` [Ceritinib], the growth reduction in test [1] and in test [2] was 100% each time.

For `COC(=O)[C@]12CCC(C)(C)C[C@H]1[C@H]1C(=O)C=C3[C@@]4(C)C=C(C#N)C(=O)C(C)(C)[C@@H]4CC[C@@]3(C)[C@]1(C)CC2` [Bardoxolone methyl], the growth reduction in test [1] and in test [2] was 100% throughout.

On to `COc1cccc2c1c(O)c(C(=O)N(C)c1ccc(C(F)(F)F)cc1)c(=O)n2C` [Tasquinimod], for which the values for the growth reduction in test [1] and in test [2] were 92.4% and 98%, respectively.

In the case of `CCOC(=O)C1=C(C)NC(C)=C(C(=O)OC)C1c1cccc(Cl)c1Cl` (stereo unspecified) [Felodipine], the growth reduction in test [1] and in test [2] was 100% each time.

Turning to `Cc1cc(SCc2sc(-c3ccc(C(F)(F)F)cc3)nc2C)ccc1OCC(=O)O`, the growth reduction in test [1] and in test [2] was 100% in each case.

Turning to `CC(=O)OC[C@H]1O[C@@H]([S-])[C@H](OC(C)=O)[C@@H](OC(C)=O)[C@@H]1OC(C)=O.CCP(CC)CC.[Au+]` [Auranofin], the growth reduction in test [1] was found to be 99.9%; in test [2], 100%.

Turning to `Oc1c(I)cc(Cl)c2cccnc12` [Clioquinol], the growth reduction in test [1] and in test [2] was 100% each time.

As to `CC(C)(C)C(=O)Oc1ccc(S(=O)(=O)Nc2ccccc2C(=O)NCC(=O)O)cc1` [Sivelestat (sodium)], the growth reduction in test [1] amounted to 92.9%; in test [2], 93%.
